# Test results reported in PubChem BioAssay (NCI).
# Compounds without any hit were thinned out: in the full panel of roughly 83,000, 20% have a hit.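 Cell lines were cultured in 96-well plates, exposed to a single compound concentration, and assessed for percent growth 48 hours later.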 A number with no mark means an inactive call. The source made the active and inactive calls. The calls were made as follows: active = growth percent below 10; inactive = the rest.
# How the values were obtained:
# Assay in all cases: NCI-60 one-dose screen, 48 h (100 = growth as untreated, 0 = no growth, -100 = all killed)
# Conditions in all cases: 10 µM unless noted
# SK-MEL-2 melanoma = system: SK-MEL-2 melanoma
# EKVX NSCLC = system: EKVX NSCLC
# SN12C renal = system: SN12C renal
# UO-31 renal = system: UO-31 renal
# TK-10 renal = system: TK-10 renal
# ACHN renal = system: ACHN renal
# CAKI-1 renal = system: CAKI-1 renal
# A498 renal = system: A498 renal
# CCRF-CEM leukemia = system: CCRF-CEM leukemia
# MOLT-4 leukemia = system: MOLT-4 leukemia
Structure (SMILES),growth (SK-MEL-2 melanoma),growth (EKVX NSCLC),growth (SN12C renal),growth (UO-31 renal),growth (TK-10 renal),growth (ACHN renal),growth (CAKI-1 renal),growth (A498 renal),growth (CCRF-CEM leukemia),growth (MOLT-4 leukemia)
COc1ccccc1N(C(C)=O)C1=C(Cl)C(=O)c2ccccc2C1=O,-38.2% (active),10.1%,16%,11.4%,-6.2% (active),-29.5% (active),10.6%,36.2%,-16.9% (active),10.9%
N#Cc1cccc(C2C3=C(COC3=O)N(CCO)c3cc4c(cc32)OCO4)c1 (stereo not given),26.8%,51.8%,44.2%,43.4%,50%,39.2%,29.7%,11.9%,7.91% (active),24.8%
Oc1ccc(/C=C/c2ccc(O)cc2)cc1,90.8%,76.5%,62.5%,21.5%,61.1%,11%,78.7%,77.5%,4.33% (active),74.9%
NC(=O)c1cnc(Nc2cccc(N)c2)nc1NCCCNC(=O)C1CCC1,65.2%,93%,33%,27.8%,32.1%,49.5%,37.2%,90.4%,25.9%,26.1%
CCS/C(Nc1ccccc1)=C(\C#N)C(=O)Nc1ccc(OC)cc1,-0.335% (active),52.4%,37.8%,50%,47.7%,51.9%,40.4%,22.7%,8.29% (active),10.1%
C[C@@H]1O[C@@H](O[C@@H]2C[C@H](c3ccc4c(c3O)C(=O)C3=C(C4=O)[C@@]4(O)C(=O)C[C@](C)(O)C[C@@]4(O)C=C3)O[C@H](C)[C@H]2O)CC[C@@H]1O[C@H]1C[C@@H](O)[C@H](O)[C@@H](C)O1,110%,98%,98.4%,82.8%,97.4%,90.8%,93.3%,108%,90.5%,86.6%
COC1=C(C)C(=O)N2[C@@H]1[C@H](c1ccccc1)OC21C=CC(=O)C=C1,11.1%,70.3%,0.448% (active),-42.9% (active),20.8%,-29.3% (active),-59.6% (active),92.7%,-19.7% (active),-4.79% (active)
COc1ccc(CCN2C(=O)/C(=C/c3ccc(C4Oc5ccccc5C5CC(c6ccccc6)=NN54)cc3)SC2=S)cc1 (stereo not given),103%,97.4%,101%,80.7%,104%,102%,89.8%,115%,36.6%,100%
COc1cc(/C=C/C(=O)/C=C(O)/C=C/c2ccc(OC(=O)C34CC5CC(CC(C5)C3)C4)c(OC)c2)ccc1OC(=O)C12CC3CC(CC(C3)C1)C2,101%,101%,95.5%,69.3%,97%,99%,91.3%,102%,103%,116%
CCCC(CC)(C(=O)Nc1ccc2nc(C)cc(N)c2c1)C(=O)Nc1ccc2nc(C)cc(N)c2c1,108%,101%,105%,90.1%,96.5%,105%,91.9%,104%,99.9%,98.8%
Fc1ccc(Cn2cc(CSc3nc4ccccc4o3)nn2)cc1,99.1%,108%,96.5%,83.6%,95.7%,102%,91.3%,98%,100%,92.7%
C=C(c1ccc(OC)c(/C=C/C(=O)c2ccc3c(c2)OCO3)c1)c1cc(OC)c(OC)c(OC)c1,32.1%,23.4%,8.55% (active),23.4%,23%,-26.5% (active),11.6%,17.7%,13.3%,11.1%
COc1ccc2c(c1)c(/C(O)=C1\COC(=O)C1=O)cn2Cc1ccc(F)cc1,85.5%,106%,92.9%,72.9%,119%,103%,125%,91.5%,76.7%,112%
CNC(=O)c1ccccc1Nc1nc(Nc2cc(OC)c(OC)c(OC)c2)ncc1Br,-77.4% (active),-10.4% (active),-40.7% (active),-17.6% (active),-31.4% (active),12.5%,2.5% (active),-88.4% (active),71.3%,66.3%
C=C1CC[C@@H]2[C@](C)(COC(C)=O)[C@H](OC(C)=O)CC[C@@]2(C)[C@@H]1CC(Nc1ccc(S(=O)(=O)NC(C)=O)cc1)C1=CCOC1=O (stereo not given in full),-7.41% (active),57.5%,1.94% (active),-58.5% (active),2.78% (active),-63.2% (active),30.3%,73.4%,-27.9% (active),0.118% (active)
O=C1/C(=C/c2ccc(O)c(O)c2)COc2ccc(-c3ccccc3)cc21,59%,78.8%,13.9%,-64.6% (active),25.8%,15.3%,4.86% (active),30.7%,16.2%,10.9%
O=C(/C=C(O)/C=C/c1cccc2[nH]ccc12)/C=C/c1cccc2[nH]ccc12,85.9%,97.8%,82.5%,52%,83.9%,84.4%,74.6%,112%,65.4%,59.2%
CCN(CC)c1ccc(CNc2cc(C)nc3ccccc23)cc1,84.2%,42.6%,75.4%,40%,67%,64.6%,53.2%,52.5%,70%,86.4%
S=c1nc2oc(-c3ccccc3)c(-c3ccccc3)c2c(/N=C\c2ccco2)[nH]1,92.1%,95.7%,99.1%,81.2%,99.6%,93.8%,92.3%,101%,108%,84%
Fc1cc(Nc2ccc3c(OCCCN4CCOCC4)cccc3n2)ccc1Cl,88.8%,39.9%,62.6%,33.3%,66.1%,52.6%,54.8%,54.4%,29.2%,3.8% (active)
O=C(Nc1ncccc1OCc1ccccc1)NC1CCCCCC1,91.9%,88.2%,78.6%,85.1%,94%,93.4%,86.7%,101%,77.5%,78.7%
C#Cc1cccc(Nc2nc(C)nc3cc(NC(=O)CCl)ccc23)c1,-69.8% (active),-58.8% (active),-67.8% (active),-91.8% (active),-93.9% (active),-92% (active),-91% (active),48.2%,-12.3% (active),-20.7% (active)
COc1ccc(/C=C/c2c(C(=O)/C=C/c3ccccc3)c(C)nc3ccccc23)cc1,14.2%,41%,23.6%,-7.16% (active),25.1%,7.53% (active),20.9%,46.6%,7.45% (active),6.35% (active)
O=c1nc(-c2ccccc2)c2cc(-c3ccc(C(F)(F)F)nc3)ccc2[nH]1,103%,97.8%,102%,75.8%,99.9%,96.5%,93.1%,104%,46.5%,83.3%
C=C1C(=O)O[C@H]2[C@H]1CC/C(COC(=O)/C=C/C(=O)OC/C1=C/CC[C@@]3(C)O[C@H]3[C@H]3OC(=O)C(=C)[C@@H]3CC1)=C\CC[C@@]1(C)O[C@@H]21,93.4%,88.2%,4.73% (active),-41.7% (active),0.985% (active),-13.5% (active),63.3%,102%,-12.9% (active),7.58% (active)
CCCn1cnc2c(c1=N)C(c1ccc(F)cc1)c1sc3c(F)cccc3c1O2 (stereo not given),45.8%,76.5%,58.6%,53.9%,80.3%,56.8%,30.6%,51.1%,20.4%,43.8%
